In the supplement of paper PMC12819154, “High-throughput peptide-centric local stability assay extends protein–ligand identification to membrane proteins, tissues and bacteria” (Nature Structural & Molecular Biology, 2025) one finds log2 fold change data, which are given here for 12 targets.
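Also: lysate desalted by size exclusion to strip endogenous ATP, peptide intensities built from DIA-NN precursor signals, and peptides missing any value discarded before comparison.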

Compound in this assay: Nc1ncnc2c1ncn2[C@@H]1O[C@H](COP(=O)(O)OP(=O)(O)OP(=O)(O)O)[C@@H](O)[C@H]1O [adenosine 5'-triphosphate]
The assay is described as follows: log2 fold change of tryptic peptide abundance, ligand vs vehicle (limited proteolysis) (log2 ratio); higher = more trypsin-susceptible (destabilized). Conditions: ligand concentration: 5 mM; sample: E. coli desalted lysate; replicate design: treated before aliquoting. As to the method:
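HT-PELSA: desalted E. coli K-12 BW25113 lysate (with 12 mM MgCl2) incubated with 5 mM ATP (pH 7) or water for 30 min at 25 C, then a 4 min trypsin pulse at 22 C. Peptides were quantified by DIA-MS (4 replicates). Value is the peptide log2 fold change (treated/control); negative = stabilized. Scale: negative = ligand-stabilized region.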
Consider “UniProt P25516 (peptide sequence: KTLGLTGEEK, peptide start residue: 823)”, for which the log2 fold change was -0.721.

Turning to “UniProt P0ABM9 (peptide sequence: DEAQEQQFR, peptide start residue: 27)”, the log2 fold change was 0.867.

Consider “UniProt P40719 (peptide sequence: RFTSDAAHELR, peptide start residue: 239)”, for which the log2 fold change was -2.75.

With “UniProt P0AAS7 (peptide sequence: LEGWSESGAQAK, peptide start residue: 20)”, the log2 fold change is -0.938.

Take “UniProt P46850 (peptide sequence: KDAEVIDEIPMAYK, peptide start residue: 368)”: the log2 fold change is -0.573.

For “UniProt P11553 (peptide sequence: AQIHYQYR, peptide start residue: 451)”, the log2 fold change is 0.93.

“UniProt P0A959 (peptide sequence: QGWMVLNGPKKHAK, peptide start residue: 249)”: the log2 fold change turned out to be 1.18.

As to “UniProt P13035 (peptide sequence: IGLFMYDHLGK, peptide start residue: 103)”, the log2 fold change is 0.643.

Regarding “UniProt P32125 (peptide sequence: AGAAQTIVASQQR, peptide start residue: 63)”, the log2 fold change is -0.686.

As to “UniProt P37760 (peptide sequence: ALQEYCAK, peptide start residue: 138)”, the log2 fold change is -1.03.

As to “UniProt P37024 (peptide sequence: LVVDCAQER, peptide start residue: 286)”, the log2 fold change was -0.502.

On to “UniProt P37595 (peptide sequence: AQMSLQQELR, peptide start residue: 18)”, for which the log2 fold change was found to be 0.693.
